Screening data as filed in PubChem.
The full list was thinned out, with hits kept by preference.
Vaccinia pol inh: inhibitors of vaccinia virus processive DNA synthesis (E9 polymerase). in vitro processive DNA synthesis, absorbance read-out; active compounds read low. normalized absorbance, % (no concentration beside the values). actives 0.94% (n = 46,000); in the data active means normalized absorbance mostly below about 85%, no sharp cut-off; inactive means mostly above about 86%
* hit, by the source's call; ! = not active in a repeat.

SMILES | Vaccinia pol inh
Cc1ccc2oc(-c3ccccc3)cc(=NCCN3CCOCC3)c2c1 | 72*
CN1C(=O)/C(=c2/[nH][nH]c(=O)/c2=C\C=C\c2ccccc2)C(=O)c2ccccc21 | 78
COC(=O)[C@@]1(C)CCCC2(C)c3ccc(C(C)C)cc3CCC21 (some centres not stated) | 100
O=C(/C=N/O)Nc1ccccc1C(=O)O | 94
CCOC(=O)CCc1n[nH]c(=O)[nH]c1=O | 102
COc1ccc2c(C)nc(/N=C(N)/N=C(\C)c3ccccc3C(=O)O)nc2c1 | 31*
O=C(CSc1nnc(-c2ccncc2)o1)NC(=O)Nc1ccccc1 | 91
COc1ccccc1C(=O)Nc1cccc(-c2csc(-c3ccccc3)n2)c1 | 100
Cc1ccc(N=C2NC(=O)/C(=C3\C(=O)N(C)c4ccccc43)S2)cc1C | 101
COc1ccc(NCc2ccccc2O)cc1 | 100
CCCC1CCCCCC1NC(C)=O (configuration not stated) | 97
N#C/C=C/N(C#N)c1ccccc1 | 101
CC[C@H]1OC(=O)[C@H](C)[C@@H](O[C@H]2C[C@@](C)(OC)[C@@H](O)[C@H](C)O2)[C@H](C)[C@@H](O[C@@H]2O[C@H](C)C[C@H](N(C)C)[C@H]2O)[C@](C)(O)C[C@@H](C)C(=O)[C@H](C)[C@@H](O)[C@]1(C)O | 23*!
c1ccc(-c2csc3nc4ccccc4n23)cc1 | 86
O=C(Oc1ccc(Cl)c2cccnc12)c1ccco1 | 101
CCN(CC)c1ccc2cc(C(N)=O)c(=Nc3ccccc3)oc2c1 | 99
c1ccc(-c2ccn(-c3ccccc3)n2)cc1 | 101
Cc1cccc(C)c1NC(=O)C1(N(Cc2ccccc2)C(=O)c2ccc(-n3cnnn3)cc2)CCCC1 | 100
Cc1c(C)n(CCN(C)C)c2ccc(C(=O)OCCN(C)C)cc12 | 62*
O=C(NCCC1=CCCCC1)c1cc2c(s1)-c1ccccc1SC2 | 94
C[n+]1ccc(/C=C/c2ccc3c(c2)OCO3)c2ccccc21 | 60*
Cc1ccc(S(=O)(=O)NCC(O)Cn2c3ccccc3c3ccccc32)cc1 (configuration not stated) | 100
O=C(O)Cn1c2c(c3ccccc31)CSc1ccc(Cl)cc1-2 | 71*
CCCNC(=O)N(C)Cc1ccccc1 | 101
CCn1c(SCC(=O)O)nnc1-c1sc2cc(Cl)ccc2c1Cl | 96
SMILES | Vaccinia pol inh
Cc1ccc(-n2c(=O)c3c(c4cc(C)ccc4n3C)n(CC(N)=O)c2=O)cc1 | 93
CCC(=O)O[C@H]1[C@H](O[C@@H]2[C@@H](C)[C@H](O[C@H]3C[C@@](C)(OC)[C@@H](O)[C@H](C)O3)[C@@H](C)C(=O)O[C@H](CC)[C@@](C)(O)[C@H](O)[C@@H](C)C(=O)[C@H](C)C[C@@]2(C)O)O[C@H](C)C[C@@H]1N(C)C | 95
O=c1cc(-c2ccccc2)[nH]c(=S)[nH]1 | 100
CC1CN=C(N(C(=O)Nc2ccccc2)c2cccc(C(F)(F)F)c2)S1 (configuration not stated) | 100
CC(=O)NC1C(=O)NC(=S)N(c2ccccc2)C1=O (configuration not stated) | 100
O=C(OCc1ccc2c(c1)OCO2)c1ccccc1Br | 99
Nc1ccc(-c2cnc(-c3ccc(N)cc3)nc2)cc1 | 100
O=C(O)CCC(=O)Nc1cccc(-c2nc3ccccc3[nH]2)c1 | 99
CC(c1ccc(C(=O)O)o1)N1CCOCC1 (configuration not stated) | 99
O=C1c2cccc3cccc(c23)C(=O)N1NCCO | 80*
C(=N\[n+]1ccccc1)/c1ccccc1 | 102
CC(=O)OCC(=O)[C@@]1(O)CCC2C3CCC4CC(=O)CCC4(C)C3CCC21C (some centres not stated) | 96
Cc1oc2ccccc2c1-c1ccc2ccccc2n1 | 98
Oc1c(Cl)cc(Cl)cc1C(O)(C(F)(F)F)C(F)(F)F | 84*
Cc1ccc(Cn2nnc3c(=O)n(Cc4ccc(C(F)(F)F)cc4)cnc32)cc1 | 98
Cc1ccc(C)n1C(CC(=O)O)C1CCCCC1 (configuration not stated) | 70*
CCOC(=O)c1ccc2c(c1)c(C)c(C)n2Cc1ccccc1 | 99
O=C(CSC1=NCCc2ccccc21)c1ccccc1Cl | 87
Cc1ccc(S(=O)(=O)c2cn[nH]c2-c2ccc(Cl)cc2)cc1 | 90
O=C(O)CNS(=O)(=O)/C=C/c1ccccc1 | 100
Oc1ccc(Nc2nc(N3CCOCC3)c3ccccc3n2)cc1 | 89
CCOc1ccc2nc(NC(=O)C(CC)CC)sc2c1 | 98
NC(=Nc1ccccc1)NC(=O)c1nc(Cl)c(N)nc1N | 51*
CCOC(=O)c1c(CSc2nc3ccccc3[nH]2)n(-c2ccccc2)c2ccc(OC(C)=O)cc12 | 109
O=C(/C=C/c1ccccc1)/C=C/c1ccco1 | 78
SMILES | Vaccinia pol inh
CN(C)/N=C(\Cn1nnc(N2CCCC2)n1)c1ccc(Cl)cc1 | 92
O=c1[nH]c2ccccc2c2nc(-c3ccccc3)nn12 | 90
O=c1cc[nH]c2cc(N3CCOCC3)c(F)cc12 | 101
Cc1nc(NC2=NCN(Cc3ccccc3)CN2)nc2ccccc12 | 73*
COc1cc(C(=O)NCc2ccc(OCCN(C)C)cc2)cc(OC)c1OC | 101
COc1ccc2c(c1)c(C#N)c1n2CCN=C1N(C)C | 105
O=C(O)c1ccccc1NS(=O)(=O)/C=C/c1ccccc1 | 95
CCSc1nnc(NC(=O)c2ccccc2Cl)s1 | 100
COC(=O)CSC1=C(C#N)C(=O)NC(c2ccccc2O)S1 (configuration not stated) | 91
C=CCN1CC(C(=O)O)CC1=O (configuration not stated) | 96
COc1ccc2cc3cc(C(=O)NCCC4=CCCCC4)sc3nc2c1 | 103
Cc1oc(-c2cccc(Cl)c2)nc1CN1CCC(C(=O)NCCCN2CCCC2)CC1 | 98
Cc1ccc(/C=C2\SC(=O)NC2=O)o1 | 83
O=C(O)C(Cc1cnc[nH]1)NC1CNN=C1c1ccc(Cl)cc1 (configuration not stated) | 99
COc1cc(OC)cc(C(=O)Nc2nnc(-c3ccccc3Cl)s2)c1 | 88
CCN1CCN(CCCNC(=O)c2ccc3nc(/C=C(\O)c4ccc(OC)cc4)c(=O)[nH]c3c2)CC1 | 48*
O=C(COc1ccccc1Cl)N1CCCc2ccccc21 | 101
CCOC(=O)c1cnn(-c2ccccc2)c1N(C(=O)c1ccccc1F)C(=O)c1ccccc1F | 100
C=CCN1C(=O)N(c2ccccc2)C(=O)C1CC(=O)Nc1ccccc1 (configuration not stated) | 99
c1ccc(-c2nnc(-c3ccccc3)o2)cc1 | 99
Cc1ccc2cc3cc(C(=O)NCC4(c5ccccc5)CCCC4)oc3nc2c1 | 102
CCC1=NN(C(=O)COc2ccc(Cl)c(C)c2)C(O)(C(F)(F)F)C1 (configuration not stated) | 100
Cn1c(=O)cc(SCC(=O)NC2CCCCC2)c2ccccc21 | 96
Nc1ccccc1-c1nnc(-c2ccc(-c3ccccc3)cc2)o1 | 66*
COc1ccc2cc3cc(C(=O)NC4CCCC(C)C4C)oc3nc2c1 (configuration not stated) | 101
SMILES | Vaccinia pol inh
COC(=O)C1=C(C)N(Cc2ccccc2)C(=O)/C1=C\c1cccc(Cl)c1 | 100
CCC(=O)Nc1ccccc1C(=O)OCC(=O)Nc1nc2ccc(C(=O)OC)cc2s1 | 97
Cc1noc(C)c1CSc1ncnc2sc3c(c12)CCCC3 | 101
CCOC(=O)C(C)n1nc(C)c2sc3ccccc3c2c1=O (configuration not stated) | 92
CCCC1=NNC(=O)C1Cc1c(Cl)cccc1Cl (configuration not stated) | 87
NC(CC(=O)O)C1CCCCC1 (configuration not stated) | 102
CN(C)C=Nc1ncc2c([nH]c3ccccc32)c1C#N | 89*
O=C(O)/C=C/c1ccc(-c2cccc(C(F)(F)F)c2)o1 | 100
O=C(O)CCc1nc2ccc(C(=O)O)cc2[nH]1 | 100
CCC[n+]1ccc(-c2c[nH]c3ccccc23)cc1 | 97
O=C(O)CC(C(=O)O)n1c(O)c(/C=C2/C=Nc3ccccc32)sc1=S (configuration not stated) | 99
S=c1cc(-c2ccccc2)ss1 | 84
O=C1NC(=O)/C(=C\c2ccccc2)S1 | 74*
